In the supplement of paper PMC11732987, “Enantioselective OTUD7B fragment discovery through chemoproteomics screening and high-throughput optimisation” (Communications Chemistry, 2025):

What was measured:
Assay in all cases: log2 ratio of Biotin-Ahx-Ub-VS probe labelling (fragment/DMSO); higher = less target engagement (more negative = stronger competition), active = hit call of the paper (q ≤ 0.05, log2 ratio ≤ -1)
Settings in all cases: compound concentration: 200 uM; treatment time: 3 h
USP19 = target: T1, USP19 (UniProt O94966)
T1 sequence (whole entry): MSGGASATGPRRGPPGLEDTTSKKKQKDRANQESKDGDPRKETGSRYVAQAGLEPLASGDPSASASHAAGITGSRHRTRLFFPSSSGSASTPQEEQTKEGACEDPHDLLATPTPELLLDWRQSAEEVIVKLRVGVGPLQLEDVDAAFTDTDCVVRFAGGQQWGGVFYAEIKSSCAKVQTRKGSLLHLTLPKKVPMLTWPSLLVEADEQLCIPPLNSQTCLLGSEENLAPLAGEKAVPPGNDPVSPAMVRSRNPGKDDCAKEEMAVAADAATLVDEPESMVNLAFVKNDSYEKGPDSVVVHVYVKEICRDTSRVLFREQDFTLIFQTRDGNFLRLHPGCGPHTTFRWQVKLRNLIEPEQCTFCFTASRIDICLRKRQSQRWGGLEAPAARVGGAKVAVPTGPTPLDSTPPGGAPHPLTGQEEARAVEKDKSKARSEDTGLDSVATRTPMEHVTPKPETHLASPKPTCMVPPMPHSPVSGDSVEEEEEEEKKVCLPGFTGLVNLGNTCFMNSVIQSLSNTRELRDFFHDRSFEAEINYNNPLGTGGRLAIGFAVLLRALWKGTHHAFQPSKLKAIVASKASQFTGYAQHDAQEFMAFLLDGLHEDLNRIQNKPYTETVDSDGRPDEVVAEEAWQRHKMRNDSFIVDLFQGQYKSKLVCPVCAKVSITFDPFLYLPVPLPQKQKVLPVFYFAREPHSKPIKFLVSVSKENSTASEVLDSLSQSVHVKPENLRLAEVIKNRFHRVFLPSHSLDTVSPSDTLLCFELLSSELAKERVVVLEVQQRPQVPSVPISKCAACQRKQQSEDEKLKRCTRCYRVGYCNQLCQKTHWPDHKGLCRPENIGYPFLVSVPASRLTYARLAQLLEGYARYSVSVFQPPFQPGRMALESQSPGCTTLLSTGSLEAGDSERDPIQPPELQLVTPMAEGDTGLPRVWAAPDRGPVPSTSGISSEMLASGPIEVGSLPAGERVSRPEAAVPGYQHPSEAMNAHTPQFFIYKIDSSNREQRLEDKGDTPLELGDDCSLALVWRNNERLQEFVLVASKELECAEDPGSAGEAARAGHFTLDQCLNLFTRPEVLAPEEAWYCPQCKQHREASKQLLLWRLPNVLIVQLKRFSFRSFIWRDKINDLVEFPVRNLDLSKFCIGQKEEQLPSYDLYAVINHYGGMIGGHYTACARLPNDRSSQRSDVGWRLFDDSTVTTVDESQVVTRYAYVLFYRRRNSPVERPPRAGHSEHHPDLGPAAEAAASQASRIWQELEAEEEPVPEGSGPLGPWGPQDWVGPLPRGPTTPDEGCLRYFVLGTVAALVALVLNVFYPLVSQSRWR
Summary of the method: (§1)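 Triplicate samples of HEK293T lysate, 495 µg each, received fragment at 200 µM or vehicle for 3 h, followed by Biotin-Ahx-Ub-VS (0.5 µM final) for 1 h. After NeutrAvidin enrichment of labelled DUBs and LysC/trypsin digestion, peptides were run by diaPASEF LC-MS/MS. The values are average log2 fragment/vehicle ratios from global-median-normalised Spectronaut label-free quantities, tested by unpaired t-test on proteins having ≥2 unique peptides.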

USP24 = USP24 (UniProt Q9UPU5)
USP24, sequence (Q9UPU5 whole entry): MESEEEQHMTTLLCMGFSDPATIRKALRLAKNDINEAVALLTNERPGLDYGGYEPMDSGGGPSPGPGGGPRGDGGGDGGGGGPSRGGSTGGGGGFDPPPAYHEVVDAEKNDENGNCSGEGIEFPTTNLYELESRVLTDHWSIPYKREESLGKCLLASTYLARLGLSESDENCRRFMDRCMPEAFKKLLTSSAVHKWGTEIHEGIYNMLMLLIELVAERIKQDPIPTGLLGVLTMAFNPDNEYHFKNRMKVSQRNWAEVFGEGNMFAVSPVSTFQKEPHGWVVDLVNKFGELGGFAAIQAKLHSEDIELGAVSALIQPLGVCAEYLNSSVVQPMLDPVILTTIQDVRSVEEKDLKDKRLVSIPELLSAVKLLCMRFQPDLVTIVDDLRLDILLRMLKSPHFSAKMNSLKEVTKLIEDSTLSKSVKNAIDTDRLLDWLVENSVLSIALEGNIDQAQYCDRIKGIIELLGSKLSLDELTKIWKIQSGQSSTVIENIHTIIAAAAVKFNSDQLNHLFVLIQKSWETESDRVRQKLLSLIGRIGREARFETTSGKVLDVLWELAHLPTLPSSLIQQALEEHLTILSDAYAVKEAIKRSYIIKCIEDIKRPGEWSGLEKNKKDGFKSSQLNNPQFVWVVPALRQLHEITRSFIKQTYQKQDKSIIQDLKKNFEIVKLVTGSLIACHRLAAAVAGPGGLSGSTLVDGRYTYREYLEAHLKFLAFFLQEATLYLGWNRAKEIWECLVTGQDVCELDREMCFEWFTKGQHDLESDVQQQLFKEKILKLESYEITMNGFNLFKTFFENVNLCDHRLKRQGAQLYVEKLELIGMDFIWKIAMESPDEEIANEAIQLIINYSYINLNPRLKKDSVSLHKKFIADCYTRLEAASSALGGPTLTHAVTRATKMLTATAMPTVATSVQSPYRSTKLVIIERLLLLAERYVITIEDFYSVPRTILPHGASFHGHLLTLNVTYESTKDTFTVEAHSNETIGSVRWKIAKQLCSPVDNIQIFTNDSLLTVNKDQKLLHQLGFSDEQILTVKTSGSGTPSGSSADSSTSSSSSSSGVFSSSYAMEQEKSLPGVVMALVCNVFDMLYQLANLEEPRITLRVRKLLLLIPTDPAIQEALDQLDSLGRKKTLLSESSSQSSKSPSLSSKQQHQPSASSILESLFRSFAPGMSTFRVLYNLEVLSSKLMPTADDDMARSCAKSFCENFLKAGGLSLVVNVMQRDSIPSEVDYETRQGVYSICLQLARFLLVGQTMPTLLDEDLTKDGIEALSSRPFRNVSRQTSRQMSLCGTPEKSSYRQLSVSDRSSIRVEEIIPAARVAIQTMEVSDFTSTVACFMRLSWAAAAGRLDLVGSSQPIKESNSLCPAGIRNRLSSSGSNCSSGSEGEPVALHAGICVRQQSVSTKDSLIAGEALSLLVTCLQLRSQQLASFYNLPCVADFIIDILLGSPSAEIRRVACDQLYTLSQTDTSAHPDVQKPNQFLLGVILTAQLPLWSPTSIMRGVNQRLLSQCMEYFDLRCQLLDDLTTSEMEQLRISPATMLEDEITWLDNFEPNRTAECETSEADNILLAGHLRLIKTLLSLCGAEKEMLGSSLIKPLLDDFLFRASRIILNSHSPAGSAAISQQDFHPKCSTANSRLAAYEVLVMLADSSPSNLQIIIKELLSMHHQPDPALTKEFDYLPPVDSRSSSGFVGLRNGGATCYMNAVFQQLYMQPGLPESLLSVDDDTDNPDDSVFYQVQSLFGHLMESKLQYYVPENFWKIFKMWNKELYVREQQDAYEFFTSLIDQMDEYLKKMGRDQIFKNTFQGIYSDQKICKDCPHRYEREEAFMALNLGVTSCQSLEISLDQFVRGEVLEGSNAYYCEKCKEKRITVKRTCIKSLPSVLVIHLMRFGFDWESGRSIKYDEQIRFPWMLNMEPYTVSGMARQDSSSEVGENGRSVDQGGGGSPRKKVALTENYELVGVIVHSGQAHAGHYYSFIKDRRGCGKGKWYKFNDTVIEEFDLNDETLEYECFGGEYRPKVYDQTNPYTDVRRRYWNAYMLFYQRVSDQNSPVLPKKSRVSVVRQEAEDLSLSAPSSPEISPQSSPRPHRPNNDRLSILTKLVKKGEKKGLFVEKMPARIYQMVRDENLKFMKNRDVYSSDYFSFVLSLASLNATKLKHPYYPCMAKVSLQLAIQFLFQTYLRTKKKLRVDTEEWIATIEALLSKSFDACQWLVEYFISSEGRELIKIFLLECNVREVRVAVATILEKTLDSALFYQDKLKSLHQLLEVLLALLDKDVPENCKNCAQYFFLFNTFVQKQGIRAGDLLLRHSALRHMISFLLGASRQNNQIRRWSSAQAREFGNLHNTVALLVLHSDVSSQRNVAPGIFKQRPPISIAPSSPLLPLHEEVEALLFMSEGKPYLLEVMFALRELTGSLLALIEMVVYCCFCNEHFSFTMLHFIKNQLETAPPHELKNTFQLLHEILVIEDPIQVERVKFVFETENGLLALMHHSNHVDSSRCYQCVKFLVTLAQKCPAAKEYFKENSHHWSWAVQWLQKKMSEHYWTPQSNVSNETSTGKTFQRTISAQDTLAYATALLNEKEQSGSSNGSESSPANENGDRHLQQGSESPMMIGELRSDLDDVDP
Summary of the method: as §1

USP25 = target: T2, USP25 (UniProt Q9UHP3)
T2 sequence (whole entry): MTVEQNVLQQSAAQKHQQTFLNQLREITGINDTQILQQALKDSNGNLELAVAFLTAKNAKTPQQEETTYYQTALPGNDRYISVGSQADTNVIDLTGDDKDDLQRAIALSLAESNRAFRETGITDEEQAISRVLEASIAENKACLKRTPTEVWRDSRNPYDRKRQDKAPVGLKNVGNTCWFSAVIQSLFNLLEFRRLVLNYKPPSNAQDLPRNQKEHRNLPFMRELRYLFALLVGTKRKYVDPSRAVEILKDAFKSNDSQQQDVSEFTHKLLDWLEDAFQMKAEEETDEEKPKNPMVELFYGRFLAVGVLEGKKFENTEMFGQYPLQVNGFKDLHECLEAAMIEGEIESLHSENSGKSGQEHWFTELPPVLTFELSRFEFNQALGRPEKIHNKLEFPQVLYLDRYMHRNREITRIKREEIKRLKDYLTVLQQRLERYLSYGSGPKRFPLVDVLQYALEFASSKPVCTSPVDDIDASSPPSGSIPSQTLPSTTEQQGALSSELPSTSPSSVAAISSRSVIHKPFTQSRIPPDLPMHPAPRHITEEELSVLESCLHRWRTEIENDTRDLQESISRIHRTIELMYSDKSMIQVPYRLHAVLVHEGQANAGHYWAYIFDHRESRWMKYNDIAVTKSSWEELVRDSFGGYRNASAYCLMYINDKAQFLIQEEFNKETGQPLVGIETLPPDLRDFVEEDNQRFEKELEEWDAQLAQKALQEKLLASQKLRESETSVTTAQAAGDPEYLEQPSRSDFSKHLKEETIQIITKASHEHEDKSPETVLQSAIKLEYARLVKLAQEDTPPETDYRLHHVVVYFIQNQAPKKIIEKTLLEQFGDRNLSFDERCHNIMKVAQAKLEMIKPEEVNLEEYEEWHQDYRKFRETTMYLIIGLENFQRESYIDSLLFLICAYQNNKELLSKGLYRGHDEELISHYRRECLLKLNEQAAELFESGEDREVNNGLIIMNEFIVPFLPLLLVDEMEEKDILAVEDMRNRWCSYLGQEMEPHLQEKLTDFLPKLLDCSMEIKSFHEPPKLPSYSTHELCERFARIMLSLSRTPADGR
Summary of the method: as §1

USP28 = target: T3, USP28 (UniProt Q96RU2)
T3 sequence (whole entry): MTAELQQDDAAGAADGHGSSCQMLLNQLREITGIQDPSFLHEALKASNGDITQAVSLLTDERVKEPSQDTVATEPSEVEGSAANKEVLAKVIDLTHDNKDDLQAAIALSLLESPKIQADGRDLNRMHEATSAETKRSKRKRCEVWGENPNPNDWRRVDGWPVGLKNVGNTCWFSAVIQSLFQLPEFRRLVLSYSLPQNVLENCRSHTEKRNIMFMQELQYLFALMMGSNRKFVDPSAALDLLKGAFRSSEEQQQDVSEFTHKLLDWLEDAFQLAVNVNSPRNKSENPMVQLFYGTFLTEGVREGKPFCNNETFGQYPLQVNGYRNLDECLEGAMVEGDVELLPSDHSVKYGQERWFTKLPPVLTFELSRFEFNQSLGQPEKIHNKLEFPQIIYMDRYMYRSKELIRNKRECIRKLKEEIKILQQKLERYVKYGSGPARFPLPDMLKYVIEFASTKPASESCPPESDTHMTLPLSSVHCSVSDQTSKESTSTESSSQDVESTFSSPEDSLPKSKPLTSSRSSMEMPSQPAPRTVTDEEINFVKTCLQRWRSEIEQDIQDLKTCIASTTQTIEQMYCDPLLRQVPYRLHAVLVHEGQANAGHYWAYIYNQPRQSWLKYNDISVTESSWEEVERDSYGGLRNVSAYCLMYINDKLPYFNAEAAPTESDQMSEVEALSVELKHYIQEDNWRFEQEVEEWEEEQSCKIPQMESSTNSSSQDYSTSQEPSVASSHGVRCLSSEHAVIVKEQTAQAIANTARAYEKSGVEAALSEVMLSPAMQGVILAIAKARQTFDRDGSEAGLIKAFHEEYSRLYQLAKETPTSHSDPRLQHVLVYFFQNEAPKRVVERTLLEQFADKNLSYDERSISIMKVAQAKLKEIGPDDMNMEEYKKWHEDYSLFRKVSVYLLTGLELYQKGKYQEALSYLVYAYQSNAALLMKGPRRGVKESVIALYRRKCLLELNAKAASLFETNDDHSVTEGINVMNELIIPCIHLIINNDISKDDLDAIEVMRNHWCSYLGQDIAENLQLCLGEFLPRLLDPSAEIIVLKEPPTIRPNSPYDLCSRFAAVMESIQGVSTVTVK
Summary of the method: as §1

Measured: log2 ratio of Biotin-Ahx-Ub-VS probe labelling

CS(=O)(=O)N1CCCN(C(=O)CCl)CC1
inactive: USP19 -0.0881 | USP24 -0.0413 | USP25 -0.243 | USP28 -0.549
